# Where a name gives a salt, the structure may show the parent alone. Unmarked numbers belong to inactive results.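 How the source made its calls: active = AUC significantly below DMSO controls by Student t-fit with adjusted P under 0.01; inactive = not significantly reduced.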
# Test system: Haemophilus parainfluenzae
# Assay: growth AUC normalised to DMSO control (fraction of control); higher = less growth inhibition, active = hit call of the paper
# Conditions: 20 µM
# Outline: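 Hemin and NAD were added to the medium for Haemophilus parainfluenzae. All pathogens, after two anaerobic passages, were inoculated at a starting OD578 of 0.01 into pre-reduced mGAM plates with 20 μM compound and 1% DMSO under breathable seals, and OD578 was read hourly for 24 h in three biological replicates. AUC of each growth curve was obtained with the trapezoidal rule up to the exponential-to-stationary transition and normalised to DMSO controls from the same plate.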
row,Structure (SMILES),growth AUC normalised to DMSO control
1,CS(=O)(=O)OCCCCOS(C)(=O)=O [Busulfan],1
2,CC(NCCc1ccc(O)cc1)C(O)c1ccc(O)cc1 (stereo unspecified) [Ritodrine hydrochloride],1
3,COC1=CC(=O)C[C@@H](C)[C@]12Oc1c(Cl)c(OC)cc(OC)c1C2=O [Griseofulvin],1.02
4,CC(C)c1c(C(=O)Nc2ccccc2)c(-c2ccccc2)c(-c2ccc(F)cc2)n1CC[C@@H](O)C[C@@H](O)CC(=O)O [Atorvastatin],0.996
5,CO[C@H]1C[C@H](O[C@H]2[C@H](C)[C@@H](O[C@@H]3O[C@H](C)C[C@H](N(C)C)[C@H]3OC(C)=O)[C@@H](C)C[C@@]3(CO3)C(=O)[C@H](C)[C@@H](OC(C)=O)[C@@H](C)[C@@H](C)OC(=O)[C@@H]2C)O[C@@H](C)[C@@H]1OC(C)=O [Troleandomycin],0.921
6,CCc1c2c(nc3ccc(OC(=O)N4CCC(N5CCCCC5)CC4)cc13)-c1cc3c(c(=O)n1C2)COC(=O)[C@]3(O)CC [Irinotecan hydrochloride trihydrate],1
